# Measured values taken from PubChem BioAssay (NCI).
# About 79,000 compounds went through this panel and 15% of them were active in at least one assay; those are over-represented in the sample as a whole. Unmarked numbers belong to inactive results. Active and inactive are the calls of the source. Rule as the data show it: active = growth inhibition above about 70%; inactive = the rest.
# Assay: NCI Yeast Anticancer Drug Screen. Data for the rad52 strain (AID 147);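 also: 0% = growth of vehicle-treated control cultures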
# Conditions: S. cerevisiae rad52 mutant growth inhibition, stronger effect = higher value
# Description: Growth inhibition of yeast strains with defined genetic alterations is measured as a screen for potential anti-cancer activity. Selected strains with alterations in DNA damage repair or cell cycle control were exposed to compounds and growth inhibition was measured relative to vehicle treated controls. The strain used in this assay is rad52
SMILES,growth inhibition (at 1.2 µM),growth inhibition (at 3.7 µM),growth inhibition (at 11.0 µM),growth inhibition (at 33.0 µM),growth inhibition (at 100.0 µM)
O=[N+]([O-])O.[NH-]C1CCCCC1[NH-].[NH-]C1CCCCC1[NH-].[NH-]C1CCCCC1[NH-].[OH-].[OH-].[OH-].[Pt+4].[Pt+4].[Pt+4] (stereo not given),-29%,-36%,-51%,-26%,-25%
O=C(/C=C(\c1ccccc1)N1CC1)c1ccccc1,-5%,-10%,-2%,8%,97% (active)
Oc1cccnc1[Se],4%,7%,55%,99% (active),99% (active)
CCS(=O)(=O)[O][Sn]([CH2]C)([CH2]C)[O]S(=O)(=O)CC,-49%,-43%,-29%,-15%,50%
CCOC(=O)C1=C(C(=O)OCC)C2(c3ccccc3)N(O1)c1ccccc1C2(C)C (stereo not given),-3%,-2%,0%,3%,71% (active)
Nc1nc(-c2ccccc2)c(-c2ccccc2)[se]1,3%,3%,0%,12%,28%
CC[C@@]1(O)C(=O)OCc2c1cc1n(c2=O)Cc2cc3ccccc3nc2-1,97% (active),98% (active),98% (active),97% (active),95% (active)
NNc1ccccc1Cl,40%,72% (active),78% (active),95% (active),96% (active)
